From PubChem
Tb PYK inh – blocks Trypanosoma brucei pyruvate kinase | Q57TT1 | TbPYK enzyme, Kinase-Glo Plus ATP luminescence, 45 min | Potency, µM (highest dose often 76.8 µM), inactives show at the top dose activity, negative = inhibition, usual class: inhibitors | 410,000 compounds, 0.12% hits | AID 624173; further: on the % scale 0 is the no-effect control and ±100 the full control effect; nearly all actives have a fitted effect of over 50% in size
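Quantitative HTS: titrated library compounds versus trypanosomal pyruvate kinase in TEA buffer (pH 7.2) containing KCl, MgCl2, BSA and Tween-20. Reactions were initiated with ADP, 130 uM final. Kinase-Glo Plus luminescence was read after 45 min at RT.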
RE007 growth inh – less growth of the S. pombe RE007 Vpr strain; Potency, µM (top dose mostly 92.2 µM), without a hit: at the top dose activity change, negative = less growth, most hits filed as inhibitors; 360,000 compounds, 0.21% hits; S. pombe RE007 Vpr strain, BacTiter-Glo ATP luminescence, 24 h; active means well fitted falling curve with a large enough effect; inconclusive means small, poorly fitted or top-dose-only effect; inactive means no such curve, though single readings can be large or run the other way; further: on the % scale 0 is the no-effect control and ±100 the full control effect; nearly all actives have a fitted effect of over 50% in size
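Fission yeast strain RE007, carrying one chromosomally integrated HIV-1 vpr copy, was seeded at OD 0.01 in PMG+AL medium with 23 nL pinned compound. After 24 h at 30 °C and 99% humidity, viability was read by BacTiter-Glo luminescence.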
Sm TGR block – inhibitors of Schistosoma mansoni thioredoxin glutathione reductase; purified TGR, DTNB reduction, TNB absorbance 405 nm; Potency, µM (series often up to 114 µM), for inactives: at the top dose activity change, negative = inhibition, hits mostly inhibitors; 360,000 compounds, 3% hits; further: on the % scale 0 is the no-effect control and ±100 the full control effect; nearly all actives have a fitted effect of over 60% in size
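First, TGR (20 nM dispensed) and NADPH were mixed with compound. Second, a 15 min room-temperature incubation followed. Third, further NADPH and then DTNB were added to start the reaction. Finally, TNB absorbance was monitored kinetically.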
AmpC inh no detg – blocks E. coli AmpC beta-lactamase in detergent-free assay. Potency, µM (highest dose often 57.1 µM), inactives show top-dose activity change, negative = inhibition, hits mostly inhibitors. AID 485341. AmpC nitrocefin hydrolysis, absorbance 480 nm, 0.0001% Triton. 330,000 compounds, 0.52% hits;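 further: plate controls were no compound for no effect and no enzyme for full effect; nearly all actives have a fitted effect of over 20% in size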
Target sequence (P00811 whole entry, looked up): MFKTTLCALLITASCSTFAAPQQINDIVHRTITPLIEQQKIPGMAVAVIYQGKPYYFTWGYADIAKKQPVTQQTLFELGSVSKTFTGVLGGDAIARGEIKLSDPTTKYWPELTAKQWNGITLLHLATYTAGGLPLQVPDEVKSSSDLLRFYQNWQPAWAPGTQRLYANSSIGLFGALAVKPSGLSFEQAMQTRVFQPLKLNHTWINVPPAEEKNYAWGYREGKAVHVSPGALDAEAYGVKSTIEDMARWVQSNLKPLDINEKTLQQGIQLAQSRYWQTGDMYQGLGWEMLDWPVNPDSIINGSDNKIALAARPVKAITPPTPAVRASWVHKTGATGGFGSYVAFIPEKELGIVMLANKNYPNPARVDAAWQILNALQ
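AmpC (5.3 nM in the dispensed reagent) in 20 mM phosphate pH 7.0 with 0.01% (detergent screen) or 0.0001% Triton X-100 was preincubated with compounds for 15 min at room temperature. Nitrocefin was then added from an 800 uM solution, and hydrolysis was followed at 480 nm.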
AmpC detergent – blocks E. coli AmpC beta-lactamase in detergent assay; AID 485294; AmpC hydrolysis of nitrocefin, absorbance 480 nm, 0.01% Triton; Potency, µM (titrated, usually from 114 µM), inactives show at the highest dose activity change, negative = inhibition, most hits filed as inhibitors; 370,000 compounds, 0.041% hits; P00811;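 further: 0% = no-compound wells and -100% = no-enzyme wells; nearly all actives have a fitted effect of over 25% in size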
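20 mM phosphate pH 7.0 + 0.01% (detergent screen) or 0.0001% Triton X-100; 5.3 nM AmpC reagent; cpd preinc 15 min RT; nitrocefin (800 uM stock) to start; A480 q20 s × 4 min; Activity was normalised to no-enzyme and no-compound control wells.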
SARS PLpro yeast – blocks SARS-CoV papain-like protease in a yeast assay; 330,000 compounds, 0.19% hits; S. cerevisiae expressing SARS-CoV PLpro, growth rescue; Potency, µM (series often up to 32.9 µM), without a hit: at the top dose activity, positive = growth rescue, most hits filed as activators; calls by dose curve; further: 0% is about no effect; nearly all actives have a fitted effect of over 55% in size
* hit, by the source's call; ? = inconclusive; · = no result given; [ ] = another dose, or the depositor's remark. Rows were chosen to be rich in hits. Some 3.3% of all compounds tested hit in one or more screens of this group. Unless noted, the call rests on the fitted dose curve; in most records, active means well fitted curve in the direction sought with a large enough effect; inconclusive means small, poorly fitted or top-dose-only effect, or another doubt; inactive means no such curve, though single readings can be large; an effect the other way counts as inactive or inconclusive. Potency means the concentration at half of the fitted maximal effect.

SMILES	Tb PYK inh	RE007 growth inh	Sm TGR block	AmpC inh no detg	AmpC detergent	SARS PLpro yeast
CCOC(=O)c1sc2ncn(CC(=O)Nc3ccc(OC)c(Cl)c3)c(=O)c2c1C	2%	·	-1%	·	7%	·
CCOC(=O)N1CCN(C(=O)c2ccc(CS(=O)Cc3ccc(C)cc3)o2)CC1 (stereo not drawn)	2%	22%	40µM*	31%	0%	5%
Cc1ccc2ccc(S(=O)(=O)NCc3ccco3)cc2c1	-3%	-2%	13µM*	-37%	3%	-4%
CCC(=O)N1CCc2cc(S(=O)(=O)NC(CC(C)C)C(=O)NCc3ccc(F)cc3)ccc21 (stereo not drawn)	-12%	·	9%	·	-2%	·
CCOC(=O)c1c(C)c(C(=O)NCc2ccc(OC)cc2)c(C)n1CC	0%	·	1%	·	-5%	·
O=C(CN1C(=O)NC2(CCCCC2)C1=O)Nc1cc(C(F)(F)F)ccc1N1CCCCC1	5%	-1%	-9%	-2%	-1%	-1%
COC(=O)c1ccc(NC(=O)CCNS(=O)(=O)c2cccc3nsnc23)cc1	5%	·	-5%	·	0%	·
O=C1CC(Sc2nnc(-c3ccccc3)o2)C(=O)N1c1ccccc1 (stereo not drawn)	-21%	16µM*	3.5µM*	-20%	-4%	-15%
CCCCN(CC)CCCNC(=O)CCN1N=C(c2ccc(OC)cc2)CCC1=O	-2%	·	-12%	·	-3%	·
CCCCNS(=O)(=O)c1ccc2nc(-c3cccnc3)cc(C(=O)NCCC)c2c1	-3%	·	15%	·	2%	·
O=C(NC1CCCC1)c1cnn2c(C(F)(F)F)cc(-c3ccco3)nc12	-1%	9%	?	0%	-3%	3%
Cc1c(C2(c3c(C)n(C)n(-c4ccccc4)c3=O)C(=O)Nc3ccc(F)cc32)c(=O)n(-c2ccccc2)n1C	-13%	13%	-12%	1%	1%	4%
COc1ccc(NC(=O)c2ccco2)cc1NC(=O)COc1cc(C)ccc1C(C)C	3%	·	-3%	·	5%	·
CC(C)(C)c1ccc(/C=N/NC(=S)NC2CCCCC2)cc1	7%	-10%	3%	-42%	?	20µM*
O=C1C=CC(=O)N1c1ccc(O)cc1	?	6.3µM*	0.89µM*	-12%	2%	-8%
Cc1ccc(NC(=O)CN2C(=O)S/C(=C\c3cc(C)n(-c4ccc(C(=O)O)cc4)c3C)C2=O)cc1	-6%	-14%	·	-40%	-4%	0%
O=C1c2cccc3c([N+](=O)[O-])ccc(c23)C(=O)N1Cc1cccnc1	-6%	-9%	25µM*	8%	2%	-24%
CCn1c(CNC(=O)Cc2ccc(OC)cc2)nnc1SCC(=O)c1ccccc1	-24%	-18%	32µM*	50%	?	-2%
O=C(O)c1cc(-c2ccc(C(F)(F)F)cc2)nc2n[nH]c(-c3ccccc3)c12	-2%	·	-2%	·	19%	·
Cc1ccc2cccnc2c1NC(=S)NC(=O)c1ccccc1	-8%	-13%	35µM*	-27%	0%	1%
O=C(NCCCO)Nc1ccc2nc(-c3ccco3)c(-c3ccco3)nc2c1	·	·	0.28µM*	-4%	1%	6%
CCC(=O)Nc1cccc(NC(=S)NC(=O)c2cccc(C)c2)c1	-12%	-5%	40µM*	-23%	-12%	-25%
O=C(c1cc2c(s1)CCCC2)N1CCN(Cc2ccc3c(c2)OCO3)CC1	-16%	-8%	-1%	159%	?	-12%
COc1ccc(N(C(=O)c2ccccc2C)S(=O)(=O)c2ccc3c(c2)n(C)c(=O)n3C)cc1	1%	·	3%	·	21%	·
Cc1cc(OCC(=O)N2CCC(c3nc4ccccc4s3)CC2)ccc1Cl	2%	·	2%	·	3%	·
SMILES	Tb PYK inh	RE007 growth inh	Sm TGR block	AmpC inh no detg	AmpC detergent	SARS PLpro yeast
Oc1c(Br)cc(Br)cc1CNc1cnc2ccccc2c1	-3%	-24%	13µM*	-40%	3%	-18%
COc1ccc(CNC(=S)Nc2ccc(-c3ccccc3)cc2)cc1	1%	-9%	-4%	14µM*	-7%	-2%
Cc1sc2nc(C(C)C)nc(SCC(=O)NCc3ccco3)c2c1C	-11%	14%	45µM*	-2%	-5%	-10%
Cc1ccc(OCC(=O)NCC2(N(C)C)CCCCC2)cc1C	0%	·	-1%	·	-5%	·
Cc1nc2c(-c3ccccc3)c(C)nn2c(C)c1CCC(=O)NCc1ccc(Cl)cc1	-1%	·	2%	·	6%	·
COC(=O)C1=C(O)/C(=C\c2ccc(O)c(OC)c2)N=C1C	-9%	-7%	50µM*	-18%	?	0%
COC(=O)c1ccc2c(=O)n(CCCCCC(=O)NCCc3ccccc3)c(=O)[nH]c2c1	5%	·	-3%	·	5%	·
Cc1oc(C(=O)O)cc1CSCc1ccoc1C(=O)O	4%	2%	-31%	-22%	?	8%
CCOc1ccccc1C(=O)Nc1ccc(C(=O)c2ccccc2)cc1	-1%	-2%	4.5µM*	-24%	-3%	4%
COCCn1c(C23CC4CC(CC(C4)C2)C3)n[nH]c1=S	7.9µM*	17%	3%	0%	-2%	9%
CCNc1ccc(Br)cc(C(=O)/C=C/c2c(Cl)cccc2Cl)c1=O	1%	-1%	0.89µM*	-59%	0%	-35%
CC(/C=N/NC(=O)CN1CCN(Cc2ccc(Cl)cc2)CC1)=C\c1ccco1	-6%	15%	79µM*	116%	-1%	0%
COc1ccc(C2=NN3C(C2)c2ccccc2OC32C(=O)N(C)c3ccccc32)cc1 (stereo not drawn)	-19%	?	40µM*	-30%	1%	-13%
CCn1cc(C(=O)NCc2ccco2)c(=O)c2cc(S(=O)(=O)N3CCc4ccccc4C3)ccc21	1%	-7%	14µM*	118%	2%	-5%
COc1cccc(-n2c(=O)c3c(C)c(C)sc3n(CC(=O)NCCc3ccc(OC)c(OC)c3)c2=O)c1	-5%	·	-4%	·	14%	·
CCCOc1cccc(C2c3c(oc4ccccc4c3=O)C(=O)N2c2nncs2)c1 (stereo not drawn)	1%	·	3%	·	23%	·
Cc1ccc(OCC(=O)N/N=C/C=C/c2ccco2)c(Br)c1	-6%	-1%	28µM*	-28%	-2%	-10%
O=C(CCS(=O)(=O)c1cccc2nonc12)NC1CCCCCC1	-1%	5%	45µM*	-20%	-6%	3%
